The values that follow come from PubChem BioAssay (NCATS).

A number with no mark means an inactive call. Records with an inconclusive call do not appear. The list shows a part of the results. Active and inactive are the calls of the source. Unless noted, calls follow the shape of the dose curve; as a rule, active = well fitted curve in either direction with a large enough effect (not every such curve was filed as active); inconclusive = small, poorly fitted or top-dose-only effect, or another doubt; inactive = flat fitted curve, though single readings scatter. Where only a bound is given, the exact number is not on record here.

Experiment [1] has as its target Lysosomal acid glucosylceramidase (Homo sapiens) (UniProt P04062). As to the kind of experiment: Glucocerebrosidase-p2 (AID 348; in the data active = potency below about 10 µM; also: potency is read from the fitted curve at half-maximal effect). Conditions: purified GBA, blue fluorogenic substrate, 40 min. In short, it runs like this:
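Compounds titrated from 0.6 nM upwards against 0.2 nM enzyme in pH 5.9 citric acid/KH2PO4, taurocholate, tween-20; blue fluorogenic substrate 80 uM, 40 min room temperature, stopped and read Ex 365/Em 440 for AC50.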

Experiment [2] can be described thus: AP1 Signaling Pathway (AID 357).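 Also: ME-180 reporter cells stimulated with EGF at its EC50 level; % is scaled to controls: 0 for no effect and ±100 for the full control effect.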 To be noted: ME-180 AP-1-bla reporter, EGF-induced, beta-lactamase ratio, 5 h; at 7.69 µM (top of the series) unless noted. In outline:
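First, ME-180 AP-1-bla cells were cultured overnight at 37 °C in low-serum Opti-MEM. Next, titrated compounds with EC50 EGF were incubated 5 hours. Finally, CCF4 was added for 2.5 hours and the 460/530 nm ratio recorded.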

Experiment [3] concerns the target Cytochrome P450 1A2 (Homo sapiens) (UniProt P05177). As to the kind of experiment: p450-cyp1a2 (AID 410; calls by dose curve; also: potency is read from the fitted curve at half-maximal effect;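 as to activity change, negative = inhibition: -100% = full effect of reference inhibitor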). Conditions: recombinant CYP1A2, luciferin-ME demethylation, luminescence; series mostly up to 11.4 µM. In short, it runs like this:
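Human CYP1A2 (20nM) demethylated Luciferin-ME at its Km (100uM) in 100mM KPO4. After 10 min compound preincubation, NADPH regeneration ran the reaction 60 min at room temperature. Luciferin was read by luminescence, normalized to 57 uM furafylline.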

Experiment [4] in a line: NFAT Signaling Pathway (AID 444).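 Also: carbachol stimulus at about its EC50 of 1 µM final; % is scaled to controls: 0 for no effect and ±100 for the full control effect.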 To be noted: Jurkat NFAT-bla M1, carbachol, beta-lactamase ratio, 5 h; at 7.69 µM (top of the series) unless noted. In short, it runs like this:
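Read-out: CCF4 FRET ratio (460 nm/530 nm) after 1 h RT dye loading, used for %activity and AC50 from titration series. Cells: Jurkat NFAT-β-lactamase/M1 line, treated with compound plus 1 uM carbachol for 5 h, 37 °C.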

A short description of experiment [5]: Stat Signaling Pathway (AID 446).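 Also: ME-180 cervical cancer cells given 40 pM IL-6 alongside compound; SIE-controlled beta-lactamase reporter measured as 460/530 nm FRET emission ratio; % is scaled to controls: 0 for no effect and ±100 for the full control effect.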 Conditions: ME-180 (cervical carcinoma) SIE beta-lactamase reporter, IL-6 stimulated, 5 h; at 7.69 µM (top of the series) unless noted. In short, it runs like this: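 IL-6/STAT signaling read in ME-180 cells via an SIE beta-lactamase reporter. Stimulus was 40 pM IL-6 (its AC50) for 5 hrs, so both activation and inhibition register.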
In experiment [6] the target is Glucocorticoid receptor (Homo sapiens) (UniProt P04150). As to the kind of experiment: GR-GFP Redistribution (AID 450;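 active = compounds whose dose series gives a full or clear partial fitted curve of increased nuclear translocation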; also: potency is read from the fitted curve at half-maximal effect). Conditions: U2OS GR-GFP nuclear translocation, laser cytometry, 2 h.
Experiment [7] shares this target. As to the kind of experiment: GR-EFC Redistribution (AID 451; calls by dose curve; also: potency is read from the fitted curve at half-maximal effect). Conditions: CHO-K1 GR-EFC translocation, beta-gal luminescence, 2 h. In outline:
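Translocation of GR-ED fusion to nuclear EA restores b-gal, read by luminescence after 1 h room-temperature detection. Engineered CHO-K1 biosensor cells, 1,000/well, exposed 2 h at 37 C to titrations up to 46 uM final.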

Experiment [8] deals with Mitogen-activated protein kinase 10 (Mus musculus) (UniProt Q61831). The experiment is described as follows: JNK3 AlphaScreen Assay (AID 530).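 Also: kinase came from lysate of stimulated human HepG2 cells; signal reports phosphorylation of biotinylated GST-cJun 1-79 at Ser73 with 10 µM ATP; % is scaled to controls: 0 for no effect and ±100 for the full control effect.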 Conditions: JNK3 lysate, c-Jun phosphorylation; series mostly up to 11.4 µM. In outline:
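Room-temperature AlphaScreen kinase assay; pre-activated HepG2 lysate as JNK3 source, biotin-GST-cJun(1-79) substrate, 10 uM ATP, compound 15 min preincubation.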

Experiment [9] addresses 3',5'-cyclic-AMP phosphodiesterase 4B (Homo sapiens) (UniProt Q07343). The experiment is described as follows: qHTS Assay for Inhibitors of PDE-IV (AID 607; active = well fitted activation curve with a large enough effect in the main read-out, with a control signal flat, not every such curve was filed as active; also: % of control where 0% means no effect). To be noted: HEK293 ACTOne CNG channel cells, membrane potential fluorescence; series mostly up to 22.9 µM. In short, it runs like this: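 Live HEK293 cells with a modified cyclic nucleotide-gated (CNG) channel report intracellular cAMP via membrane-potential dye fluorescence (ex 535/em 590 nm). Endogenous PDE-IV was targeted. Compounds were tested at up to 22.9 uM final; RO 20-1724 100 uM served as control.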

A short description of experiment [10]: qHTS Assay for Inhibitors of Fructose-1,6-bisphosphate Aldolase from Giardia Lamblia: Coupling assay counterscreen confirmation (AID 2795; active = well fitted inhibition curve with a large enough effect; also: % is scaled to controls: 0 for no effect and ±100 for the full control effect; nearly all actives have a fitted effect of over 55% in size). To be noted: GAPDH coupling enzyme counterscreen, biochemical; series mostly up to 57.5 µM. In short, it runs like this:
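Readings at 525 nm excitation and 598 nm emission follow a two-step room-temperature protocol: 10 min of compound (up to 57.5 uM final) with coupling enzyme reagent, then 20 min with substrate and AmpLite Red detection reagent.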

Experiment [11] can be described thus: qHTS profiling for inhibitors of Plasmodium falciparum proliferation (AID 504749; active = well fitted inhibition curve with a large enough effect; also: nearly all actives have a fitted effect of over 60% in size; also: potency is read from the fitted curve at half-maximal effect;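 as to activity, negative = inhibition: 0% = DMSO vehicle and full inhibition = artemisinin control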). To be noted: P. falciparum in erythrocytes, SYBR Green DNA, 72 h, at 28.7 µM (top of the series). In short, it runs like this: (§1)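 Three-day growth assay of blood-stage parasites in erythrocytes (0.3% parasitemia, 2.5% hematocrit) at 37 C, 5% CO2, quantified by SYBR Green DNA staining after overnight detergent lysis.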
In general terms: Quantitative high-throughput screening tests each substance at several concentrations.

In the next experiment the test system is AS120. Described as above. To be noted: P. falciparum in erythrocytes, SYBR Green DNA, 72 h; series mostly up to 28.7 µM. In outline:
as §1

For the next experiment, the system named is CP203. The description is as above. Conditions: P. falciparum in erythrocytes, SYBR Green DNA, 72 h; series mostly up to 28.7 µM. In outline: as §1
The next experiment concerns DFO2036. The description is as above. To be noted: P. falciparum in erythrocytes, SYBR Green DNA, 72 h; series mostly up to 28.7 µM. In outline: as §1
The next experiment has as its system W2. Described as above. Conditions: P. falciparum in erythrocytes, SYBR Green DNA, 72 h; series mostly up to 28.7 µM. In outline: as §1

Glucocorticoid receptor (Homo sapiens), sequence (P04150 whole entry, looked up): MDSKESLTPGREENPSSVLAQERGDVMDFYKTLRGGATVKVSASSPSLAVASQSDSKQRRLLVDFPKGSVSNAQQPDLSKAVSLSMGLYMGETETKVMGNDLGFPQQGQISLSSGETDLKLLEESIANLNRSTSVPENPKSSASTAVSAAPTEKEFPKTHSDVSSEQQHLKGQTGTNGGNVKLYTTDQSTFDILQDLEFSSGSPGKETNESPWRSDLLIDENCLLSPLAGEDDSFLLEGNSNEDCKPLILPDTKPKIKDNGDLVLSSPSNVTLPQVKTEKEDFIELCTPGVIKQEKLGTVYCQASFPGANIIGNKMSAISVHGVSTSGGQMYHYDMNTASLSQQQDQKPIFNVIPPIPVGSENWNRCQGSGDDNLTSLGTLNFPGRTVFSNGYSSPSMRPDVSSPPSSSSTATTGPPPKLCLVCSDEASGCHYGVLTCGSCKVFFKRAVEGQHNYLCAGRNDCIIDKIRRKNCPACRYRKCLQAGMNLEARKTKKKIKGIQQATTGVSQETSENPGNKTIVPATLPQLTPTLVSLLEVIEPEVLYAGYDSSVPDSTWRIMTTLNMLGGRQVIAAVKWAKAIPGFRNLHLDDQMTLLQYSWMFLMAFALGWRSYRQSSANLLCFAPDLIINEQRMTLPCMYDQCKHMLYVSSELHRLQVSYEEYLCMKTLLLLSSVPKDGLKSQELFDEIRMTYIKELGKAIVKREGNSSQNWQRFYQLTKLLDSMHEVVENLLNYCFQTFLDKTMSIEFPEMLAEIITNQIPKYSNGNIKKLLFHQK
Lysosomal acid glucosylceramidase (Homo sapiens), sequence (P04062 whole entry, looked up): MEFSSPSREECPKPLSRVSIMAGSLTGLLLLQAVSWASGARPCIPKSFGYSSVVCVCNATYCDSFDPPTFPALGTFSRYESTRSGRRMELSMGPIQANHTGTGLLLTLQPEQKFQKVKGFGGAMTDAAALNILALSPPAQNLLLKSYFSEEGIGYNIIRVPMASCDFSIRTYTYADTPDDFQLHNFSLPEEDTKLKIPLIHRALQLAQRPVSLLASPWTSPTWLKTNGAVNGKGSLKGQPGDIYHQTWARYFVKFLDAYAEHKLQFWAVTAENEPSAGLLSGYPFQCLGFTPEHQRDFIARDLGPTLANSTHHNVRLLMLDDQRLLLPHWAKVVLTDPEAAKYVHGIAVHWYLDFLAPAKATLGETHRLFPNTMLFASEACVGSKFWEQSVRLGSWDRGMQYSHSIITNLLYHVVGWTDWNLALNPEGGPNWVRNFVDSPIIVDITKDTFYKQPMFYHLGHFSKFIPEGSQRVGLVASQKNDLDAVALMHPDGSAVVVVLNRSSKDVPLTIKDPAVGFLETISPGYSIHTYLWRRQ
Cytochrome P450 1A2 (Homo sapiens), sequence (P05177 whole entry, looked up): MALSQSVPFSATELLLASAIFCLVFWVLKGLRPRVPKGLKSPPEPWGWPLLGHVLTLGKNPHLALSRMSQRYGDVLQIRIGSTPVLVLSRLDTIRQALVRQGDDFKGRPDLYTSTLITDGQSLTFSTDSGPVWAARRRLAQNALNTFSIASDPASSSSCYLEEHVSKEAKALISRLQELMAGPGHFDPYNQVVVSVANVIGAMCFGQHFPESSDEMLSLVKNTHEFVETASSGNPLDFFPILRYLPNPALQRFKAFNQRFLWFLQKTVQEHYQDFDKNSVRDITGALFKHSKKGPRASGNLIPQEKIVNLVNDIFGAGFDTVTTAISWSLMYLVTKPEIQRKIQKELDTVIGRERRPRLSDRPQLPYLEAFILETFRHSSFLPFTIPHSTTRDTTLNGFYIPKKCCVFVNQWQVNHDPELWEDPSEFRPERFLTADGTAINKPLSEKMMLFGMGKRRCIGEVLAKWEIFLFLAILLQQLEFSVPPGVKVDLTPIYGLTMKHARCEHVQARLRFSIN
3',5'-cyclic-AMP phosphodiesterase 4B (Homo sapiens), sequence (Q07343 whole entry, looked up): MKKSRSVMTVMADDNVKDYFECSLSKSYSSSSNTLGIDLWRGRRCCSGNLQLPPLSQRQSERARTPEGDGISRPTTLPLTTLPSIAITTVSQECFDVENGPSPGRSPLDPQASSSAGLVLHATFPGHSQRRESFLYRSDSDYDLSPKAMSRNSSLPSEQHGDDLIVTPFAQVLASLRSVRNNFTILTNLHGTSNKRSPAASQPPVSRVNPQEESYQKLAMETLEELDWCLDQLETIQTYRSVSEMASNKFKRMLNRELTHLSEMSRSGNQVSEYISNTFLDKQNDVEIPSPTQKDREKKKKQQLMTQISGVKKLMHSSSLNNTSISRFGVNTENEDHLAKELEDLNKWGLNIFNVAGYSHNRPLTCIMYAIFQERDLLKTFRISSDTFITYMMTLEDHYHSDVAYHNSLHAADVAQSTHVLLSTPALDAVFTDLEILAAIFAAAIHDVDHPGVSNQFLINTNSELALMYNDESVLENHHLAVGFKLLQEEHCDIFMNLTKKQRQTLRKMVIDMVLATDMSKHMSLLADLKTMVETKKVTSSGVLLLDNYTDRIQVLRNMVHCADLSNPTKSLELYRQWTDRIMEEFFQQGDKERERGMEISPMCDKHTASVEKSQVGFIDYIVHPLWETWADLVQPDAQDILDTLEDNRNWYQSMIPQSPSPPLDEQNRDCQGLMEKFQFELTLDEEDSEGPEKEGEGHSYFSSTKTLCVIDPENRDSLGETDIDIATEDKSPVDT

Regarding `NCCNCC1CCNCC1`, the values for the Potency in experiment [1], in experiment [6] and in experiment [7] were over 11.4 µM, over 46 µM and over 9.22 µM, respectively. For the same molecule, the figures for the activity change, negative = inhibition in experiment [2], in [3] and in experiment [4] were 2.94%, -3.6% [at 2.29 µM] and 8.35%, respectively. In addition, in experiment [5], the activity, negative = inhibition is 3.5%. For the same molecule, the Potency result in experiment [8] was “inactive”.

For `NS(=O)(=O)c1ccc(NC2(C(=O)O)CCCC2)cc1`, the Potency in [1] is over 11.4 µM; in [3], 0.794 µM (active); in [6] it was over 46 µM; in experiment [7] it was over 9.22 µM. The activity change, negative = inhibition in experiment [2] is -4.84%; in experiment [4], 2.12%. Further, the activity, negative = inhibition in [5] was 11.8%. Moreover, the Potency result in [8] and in experiment [9] was “inactive” throughout.

Take `Cc1ccc(S(=O)(=O)NCc2cccc([N+](=O)[O-])c2)cc1`: the Potency in experiment [1] was over 11.4 µM; in experiment [3] it was 3.98 µM (active); in experiment [6] it was over 46 µM; in [7], over 9.22 µM. Besides, the activity change, negative = inhibition in experiment [2] was -2.52%; in [4] it was 6.53%. Also, the activity, negative = inhibition in experiment [5] is 2.25%. Moreover, the Potency entry in [8] and in experiment [9] was “inactive” throughout.

In the case of `O=S(=O)(c1ccc(NC(=S)NN=C(C2CC2)C2CC2)cc1)N1CCOCC1`, the molecule was called inactive in experiment [10].

For `COc1cccc(Cn2c(=O)c(C)nc3cnc(Oc4cccc(Cl)c4)nc32)c1`, the Potency in experiment [1] is over 11.4 µM; in experiment [3], 25.1 µM (active); in [6], over 9.22 µM; in experiment [7], over 46 µM. The activity change, negative = inhibition in experiment [2] is -22.3%; in experiment [4] it was -7.01%. Moreover, the activity, negative = inhibition in experiment [5] is -2.38%. For the same molecule, the Potency result in experiment [8] is “inactive”.

Consider `C[C@]12CC[C@H]3c4ccc(O)cc4CC[C@@H]3[C@H]1CC[C@@H]2OC(=O)CCC1CCCC1`, for which the Potency in [1] is over 11.4 µM; in [6], over 46 µM; in experiment [7], over 9.22 µM; in the experiment on W2, 9.53 µM (active). In addition, the activity change, negative = inhibition in experiment [2] is -8.48%; in [4], -0.474%. Further, the Potency entry (in experiment [3]; in experiment [8]; in experiment [9]; in the experiment on AS120; with CP203; in the experiment on DFO2036) was “inactive” each time. The activity, negative = inhibition is 1.67% in [5], 5.91% in experiment [11] (parasite line A) and 2.07% in [11] (parasite line B).

In the case of `O=[N+]([O-])c1ccc2ncccc2c1CCc1c([N+](=O)[O-])ccc2ncccc12`, the Potency in experiment [1] was over 11.4 µM; in experiment [3] it was 3.16 µM (active); in experiment [6], over 46 µM; in experiment [7], over 9.22 µM. For the same molecule, the activity change, negative = inhibition was 1.48% in [2] and 17.8% in [4]. For the same molecule, the activity, negative = inhibition in [5] is 5.88%. Moreover, the Potency result in [8] and in experiment [9] was “inactive” in each case.

Regarding `O=C(O)c1cccc(OCCO)c1`, the results for the Potency in experiment [1], in experiment [6] and in [7] were over 11.4 µM, over 46 µM and over 9.22 µM, respectively. In addition, the activity change, negative = inhibition in [2] was 7.9%; in [4], -28.1%. Moreover, the Potency entry in experiment [3], in [8] and in experiment [9] was “inactive” each time. Also, the activity, negative = inhibition in experiment [5] was 13.6%.
